Luciferase inh – Photinus pyralis luciferase inhibition; Potency, µM (series often up to 115 µM), hits mostly inhibitors; P08659; hit rate 2.5% among 76,000; purified P. pyralis luciferase, luminescence, biochemical; also: nearly all actives have a fitted effect of over 65% in size
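Biochemical qHTS: compound (6-point titration) added to 10uM D-luciferin plus 10uM ATP in Tris acetate pH 7.5 buffer with Mg, Tween-20 and BSA, then purified enzyme at 10nM; light output imaged.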
HEK cytotox – kills HEK 293 cells; HEK 293 viability, ATP luminescence (CellTiter-Glo), 48-72 h; Potency, µM (series often up to 115 µM), for the others: at the highest dose activity change, negative = cytotoxicity, most hits filed as inhibitors; hit rate 6.6% among 94,000; AID 1345083; also: nearly all actives have a fitted effect of over 60% in size
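HEK 293 cells seeded at 250 cells/well were exposed to compound for 48 or 72 hr at 37 degree Celsius. Viability taken as ATP content by CellTiter-Glo luminescence.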
hNpr1 antagonist – antagonists of human natriuretic peptide receptor Npr1; P16066; HEK293 hNpr1 GloSensor cGMP, ANP-stimulated luminescence; Potency, µM (highest dose often 46.3 µM), without a hit: top-dose activity change, negative = inhibition, actives largely listed as inhibitors; hit rate 1.6% among 76,000; calls by dose curve; also: nearly all actives have a fitted effect of over 60% in size
Target sequence (P16066 whole entry, looked up): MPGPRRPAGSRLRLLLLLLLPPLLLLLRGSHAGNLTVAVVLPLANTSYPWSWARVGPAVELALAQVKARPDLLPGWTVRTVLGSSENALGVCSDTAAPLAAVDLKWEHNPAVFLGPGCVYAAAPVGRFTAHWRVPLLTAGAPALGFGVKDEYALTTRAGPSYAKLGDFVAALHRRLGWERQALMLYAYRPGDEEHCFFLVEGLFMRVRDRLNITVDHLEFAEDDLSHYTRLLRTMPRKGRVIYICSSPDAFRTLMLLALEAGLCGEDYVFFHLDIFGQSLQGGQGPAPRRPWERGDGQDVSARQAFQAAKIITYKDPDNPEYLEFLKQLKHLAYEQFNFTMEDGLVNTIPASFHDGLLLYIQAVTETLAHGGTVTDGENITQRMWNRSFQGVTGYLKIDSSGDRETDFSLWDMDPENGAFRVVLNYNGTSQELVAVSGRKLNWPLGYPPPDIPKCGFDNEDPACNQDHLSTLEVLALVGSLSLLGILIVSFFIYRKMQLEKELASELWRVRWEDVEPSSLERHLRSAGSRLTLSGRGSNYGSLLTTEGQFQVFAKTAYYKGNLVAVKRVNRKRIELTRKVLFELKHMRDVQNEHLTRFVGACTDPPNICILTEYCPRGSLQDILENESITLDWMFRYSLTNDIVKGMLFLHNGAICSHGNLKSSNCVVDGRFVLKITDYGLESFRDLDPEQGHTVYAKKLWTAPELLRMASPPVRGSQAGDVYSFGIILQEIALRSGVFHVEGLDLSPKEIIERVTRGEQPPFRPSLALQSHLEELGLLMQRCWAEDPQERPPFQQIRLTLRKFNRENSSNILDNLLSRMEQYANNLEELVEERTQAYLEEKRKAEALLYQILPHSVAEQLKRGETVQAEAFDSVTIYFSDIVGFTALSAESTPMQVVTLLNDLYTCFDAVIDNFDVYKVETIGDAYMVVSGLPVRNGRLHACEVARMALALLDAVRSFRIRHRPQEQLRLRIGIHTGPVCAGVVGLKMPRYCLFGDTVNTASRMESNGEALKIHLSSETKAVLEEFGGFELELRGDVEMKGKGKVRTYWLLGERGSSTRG
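Compound pre-incubated 30 min at room temperature on GloSensor-loaded HEK293 cells stably carrying hNpr1 and the pGS-40F cGMP biosensor. Stimulation uses hNppA at 0.1 nM final; luminescence is taken at baseline and 20 min post-agonist.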
NIH3T3 tox – kills NIH 3T3 cells | NIH 3T3 viability, CellTiter-Glo ATP luminescence, 48-72 h | Potency, µM (doses to about 96.7 µM), without a hit: at the highest dose activity change, negative = cytotoxicity, actives largely listed as inhibitors | hit rate 4.3% among 94,000; also: nearly all actives have a fitted effect of over 55% in size
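Cytotoxicity was measured by CellTiter-Glo ATP luminescence after 48 or 72 h compound exposure at 37 °C. Mouse NIH 3T3 fibroblasts were seeded at 400 cells/well and dosed by 23 nL pin transfer.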
GPT2 inh – inhibitors of human GPT2 alanine aminotransferase. Q8TD30. Recombinant GPT2, coupled pyruvate oxidase/HRP Amplex Red fluorescence. Potency, µM (series often up to 57.7 µM), inactives show at the highest dose activity change, negative = inhibition, most hits filed as inhibitors. hit rate 0.25% among 100,000. AID 1671188; also: nearly all actives have a fitted effect of over 60% in size
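Fluorescence of coupled pyruvate oxidase/HRP/Amplex Red system (50uM Amplex, 30 min, dark) reports pyruvate formed by GPT2. Enzyme reaction: 10ng/uL GPT2, 2mM L-alanine, 250uM a-KG, 30 min room temperature, pH 7.5; 50uM AOA control.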
* marks the source's active call; other numbers are inactive results; i = inactive; u = inconclusive; x = no result given; ! = not active in a repeat; [ ] = remark or other dose. An excerpt weighted towards active compounds, which were near 10% of everything screened. Unless noted, calls follow the shape of the dose curve; as a rule, active = well fitted curve in the direction sought with a large enough effect; inconclusive = small, poorly fitted or top-dose-only effect, or another doubt; inactive = no such curve, though single readings can be large; an effect the other way counts as inactive or inconclusive. % is scaled to controls: 0 for no effect and ±100 for the full control effect; potency is read from the fitted curve at half-maximal effect.

SMILES	Luciferase inh	HEK cytotox	hNpr1 antagonist	NIH3T3 tox	GPT2 inh
Cc1ccc(C2Cn3nnc(C(=O)N4CCC(C(=O)NC5CCN(C)CC5)CC4)c3CO2)cc1 (stereo not given)	u	-3.9%	-1.9%	i	i
CCN1CCN(Cc2cn(-c3ccccc3F)nc2-c2cc(C)sc2C)CC1	u	u	-1.0%	u	i[11.5 µM]
CCc1cccc2c(C(CC(=O)NCc3ccco3)c3ccc(C)cc3)c[nH]c12 (stereo not given)	i	35.5µM*	-11.6%	u	0.3%
Cn1ncc2c(C(=O)NCc3ccc(C(F)(F)F)cc3)cc(-c3cccc(F)c3)nc21	x	u	x	44.7µM*	x
Cc1noc(-c2ccc(OC(F)(F)F)cc2)c1C(=O)NCCCc1ccccc1	i	70.8µM*	1.6%	u	i
Cc1ccc(-c2cc(C(=O)NCC(F)F)nn3cnnc23)cc1	x	0.1%[172 µM]	x	-2.6%[138 µM]	i
COc1ccc(-c2ccc(C(=O)NC3CCCCC3)c(Cl)c2)nn1	x	u	x	-29.9%	x
CSc1ccc(-c2cccc(CN)c2)cc1	x	u	x	25.1µM*	0.8%[88.5 µM]
COC[C@@H]1CN(Cc2ccccc2OC(C)C)C[C@H]1C(N)=O	i	-19.2%	4.9%	-5.0%	4.1%
CC(C)NC(=O)C[C@@H]1CCNC[C@@H]1Cc1cc(-c2ccc(C(C)(C)C)cc2)on1	i	39.8µM*	3.7%[70.6 µM]	35.5µM*	0.9%[88.5 µM]
CCCC(O)CN1CCC(=O)N(Cc2ccccc2)Cc2ccccc21 (stereo not given)	x	u	x	-11.3%	x
Cn1ccc(C(=O)N2CC3ON=C(C(=O)N4CCOCC4)C3C2)n1 (stereo not given)	x	3.5%	x	1.7%	-8.8%
Cc1cc(C)c(CNC(=O)c2nc(Nc3ccccc3)cc3[nH]ccc23)c(=O)[nH]1	i	u	-11.3%[70.6 µM]	u	i
CCC1Oc2ccc(NC(=O)C3CCCC3)cc2CN(Cc2ccc(F)cc2)C1=O (stereo not given)	i	u	-22.0%	u	-11.9%
Cc1cn2nnc(C(=O)NCc3ccc4c(c3)OCO4)c2c(=O)[nH]1	39.8µM*	7.1%	2.0%	4.1%	-1.8%
COc1ccc(-c2noc([C@@H]3Cc4nc[nH]c4CN3C(=O)c3ccc(F)cc3)n2)cc1	u	u	-10.5%[70.6 µM]	u	-1.6%[88.5 µM]
CCNc1ncc(C(=O)N2CCCC(Nc3ccc(OC)cc3)C2)cn1 (stereo not given)	i	-18.4%	-1.9%	-18.9%	i
C#CCNC(=O)C1CCCN1C(=O)c1cccc(-c2cccnc2)c1 (stereo not given)	x	-0.6%	x	-19.6%	x
CCc1nc2c(c(-c3ccc(OC)cc3)n1)CN(C(=O)c1ccccc1)CC2	x	0.5%	x	14.1µM*	i
Cc1cc(Cn2cc3c4c(cccc42)[C@H](CC(C)C)N[C@H](C(=O)NCCN2CCOCC2)C3)no1	i	u	1.5%	u	-19.7%
COc1ccc(CCNC(=O)C2CCCN(Cc3cccc(-c4cccc(C)c4)c3)C2)cc1 (stereo not given)	x	22.4µM*	x	u	2.5%
Cc1nc(N2CCN(C(=O)c3c(F)cccc3Cl)CC2)cc(C(F)(F)F)n1	i	-20.8%	-1.9%	-23.3%	i
CCC(C)/C=C(C)/C=C/C1=CC2=C(Cl)C(=O)C(C)(OC(C)=O)C(=O)C2=CN1C1CCCCN(C(CCC(N)=O)C(=O)O)C1=O (stereo not given)	x	x	x	x	-15.7%[17.1 µM]
O=C(NC1C=CS(=O)(=O)C1)c1ccc2nc(-c3ccc(F)cc3)cn2c1 (stereo not given)	39.8µM*	44.7µM*	4.5%	u	-0.5%
Clc1ccccc1CNC1(Cc2cc(-c3ccccc3)on2)COC1	i	112µM*	-14.4%[70.6 µM]	u	0.5%[88.5 µM]
SMILES	Luciferase inh	HEK cytotox	hNpr1 antagonist	NIH3T3 tox	GPT2 inh
O=C(c1ccncn1)N1CCC(Oc2cnc3c(ccn3-c3cncnc3)c2)CC1	i	u	4.4%[70.6 µM]	-19.3%[138 µM]	-13.4%[88.5 µM]
CCNC(=O)NC1=N[C@@]23CO[C@H](c4ccccc4)C[C@@H]2CC(=O)[C@H]3S1	x	u	x	-42.3%	x
COc1ccccc1-c1ccc2c(C(=O)NCCc3ccc(F)cc3)nn(C)c2n1	x	u	x	u	1.6%
O=C(Nc1cccc(F)c1)C1CCCN(Cc2cccc(-c3cccs3)c2)C1 (stereo not given)	x	31.6µM*	x	u	x
O=C(Nc1ccc2c(N3CCCC3)ncnc2c1)c1cccc(F)c1	i	u	-2.6%	u	i
Cc1nc(C2CC(O)C2)cc(N2CCN(c3ccc(F)c(Cl)c3)CC2)n1 (stereo not given)	i	17.8µM*	u	u	3.8%
CCCC(=O)Nc1ccc2c(N3CCOCC3)ncnc2c1	i	-13.9%	4.0%	u	-0.1%
O=C(NCc1cccs1)c1cc(-c2ccc(Cl)cc2Cl)c2nncn2n1	x	u	x	u	-9.9%
CCOc1ccccc1C(=O)N1CCN(c2cc(-c3ccc(Cl)cc3)[nH]n2)CC1	i	35.5µM*	-28.2%	17.8µM*	-10.9%
O=C1NCC2(CCN(Cc3cccc4ccccc34)CC2)Oc2ccccc21	x	u	x	u	-9.8%
O=Cc1ccccc1-c1cnc2ccccc2c1	x	-25.2%[172 µM]	x	79.4µM*	-12.9%[88.5 µM]
COCc1nc2nccc(-c3ccc4c(c3)OCCCO4)n2n1	i	-2.8%	-7.4%	-0.1%	-8.3%
CN(C)[S+](=O)([O-])c1ccc2c(c1)OCCN(Cc1ccc(F)cc1)C2	i	u	-20.0%[70.6 µM]	u	4.4%[88.5 µM]
COc1ccccc1-c1cc2c(ccn2C)c(C(=O)NCCN2CCNC2=O)n1	i	-27.9%[172 µM]	0.4%[70.6 µM]	100µM*	-14.4%[88.5 µM]
CCOc1ccccc1C1NC(=O)N(CC(=O)Nc2ccc(F)cc2)C2=C1C(=O)OC2 (stereo not given)	i	-17.7%	-11.5%	u	-9.0%
COc1ccc(NC(=O)Cn2c(-c3ccc(F)cc3)nc(C)c(CCO)c2=O)cc1Cl	i	35.5µM*	-21.6%	u	4.1%
COc1ccc(C2(C(=O)N(C)Cc3ccc(OC(F)(F)F)cc3)CCOCC2)cc1	x	50.1µM*	x	u	-6.5%
C[C@@H](NC(=O)C[C@@H]1c2nc(NC(=O)CC(C)(C)C)sc2C[C@@H]2[C@](C)(CO)[C@H](O)CC[C@]21C)c1ccccc1	i	39.8µM*	1.1%	u	-4.9%
NC(=O)c1ccc(NC(=O)c2cc3n(n2)CC(c2ccc(Br)cc2)OC3)cc1 (stereo not given)	i	35.5µM*	u	u	i
Cc1cccc(NC(=O)N2CC(Oc3ccccc3-c3noc(C)n3)C2)c1	i	-6.3%	-14.5%	-11.5%	u
O=C(c1cccs1)N1CCC2(CC1)N=C(c1cccc(Br)c1)NO2	i	u	-2.5%	-24.1%	i

Compound activity deposited in PubChem by National Center for Advancing Translational Sciences (NCATS).
